Hits are enriched below; roughly 3.3% of the tested compounds scored in any of these assays.
WT yeast gro inh = growth inhibition of WT strain, primary screen, mitochondrial fusion inhibitor project, WT and mutant strains, chemical genetic. 2.1% of 190,000 active. AID 1362, 2008. inhibition, % at 10 µM. mitochondrial fusion phenotypic screen; in the data active = inhibition above about 58%; tested in S. cerevisiae
ROMK primary = ROMK potassium channel modulators, primary screen, cell-based, thallium flux, MLSMR library. AID 1918, 2009. 2% of 130,000 active. B-score at 10 µM. ATP-sensitive inward rectifier potassium channel 1 (Homo sapiens), P48048. Tet-inducible ROMK, thallium flux fluorescence; actives lie on both sides;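 active = signal ratio slope over the read window, or its plate-corrected B-score, at least 3 SD from the plate mean, either direction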;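 also: B-score of the F/F0 ratio slope over 7 to 12 s after thallium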
Target sequence (P48048 whole entry, looked up): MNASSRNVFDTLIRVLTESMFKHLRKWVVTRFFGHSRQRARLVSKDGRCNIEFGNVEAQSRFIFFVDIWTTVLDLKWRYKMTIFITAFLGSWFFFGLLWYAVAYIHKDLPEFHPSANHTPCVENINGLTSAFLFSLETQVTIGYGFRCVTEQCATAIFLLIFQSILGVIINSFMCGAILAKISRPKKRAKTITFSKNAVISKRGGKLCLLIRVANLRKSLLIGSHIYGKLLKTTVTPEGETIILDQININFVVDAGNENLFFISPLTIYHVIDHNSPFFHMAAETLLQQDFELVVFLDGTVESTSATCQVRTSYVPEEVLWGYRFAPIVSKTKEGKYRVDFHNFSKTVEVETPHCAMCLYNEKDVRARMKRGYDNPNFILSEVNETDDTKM
PERK inhibitor = block of dimerizer-induced PERK translation repression, primary screen, PERK inhibitor project, CHO PERK-DD cells, SEAP luminescence, HTS | AID 1416, 2008 | inhibition, % at 5.6 µM | 0.17% of 220,000 active | CHO PERK-DD fusion, SEAP luminescence translation reporter | Eukaryotic translation initiation factor 2-alpha kinase 3 (Homo sapiens), Q9NZJ5;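 active = inhibition above the mean inhibition of all tested compounds plus 3 SD, set separately per screening campaign, cut at about 2.9% in these data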;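 also: PERK kinase domain activated by AP20187 dimerizer at 100 nM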
Arbovirus inh = antivirals against arbovirus infection, primary screen, cell-based, full library, 10K replicate subset. inhibition, % at 10 µM. arbovirus infection cell-based antiviral screen. 0.37% of 200,000 active; in the data active = inhibition above about 30%
Each line names hits and unclear results; the compound was inactive in the other large screens; ! = a repeat was not active.

O=C(Nc1sc2c(c1C(=O)O)CCCC2)c1cccs1	Arbovirus inh 48
Cc1nc(N2CCN(S(=O)(=O)c3ccccc3C#N)CC2)c2c(-c3cccs3)csc2n1	none
CCOC(=O)CCc1c(C(=O)OCC)[nH]c(CC)c1C(=O)OCc1ccccc1	none (no result: WT yeast gro inh, Arbovirus inh)
Cc1cc(C)nc(NC2=NCC(=O)N2c2ccc3c(c2)OCCO3)n1	WT yeast gro inh 95
Cc1ccccc1CSc1nnc2ccc(-c3ccncc3)nn12	none
CC12CCC(C(=O)N(Cc3ccccc3)Cc3ccccc3)(OC1=O)C2(C)C (centres undefined)	WT yeast gro inh 79 (no result: ROMK primary)
CCc1[nH]nc2c1C(c1ccc(Br)s1)C(C#N)=C(N)O2 (centres undefined)	ROMK primary -4.17
CCOC(=O)C1(Cc2cccc(F)c2)CCN(C(=O)c2ccoc2C)CC1	none
CC(C)Cc1nc(N2CCOCC2)c(C#N)c2c1COC(C)(C)C2	none
C/C(=N\Nc1nc(-c2ccccn2)nc2ccccc12)c1ccc(F)cc1	none (no result: WT yeast gro inh, ROMK primary, Arbovirus inh)
Cc1[nH]c(=O)cc2ccccc12	none
O=C(/C=C/c1ccc(Cl)cc1Cl)NCCSCc1ccccc1	WT yeast gro inh 58.5
Cc1cc(C)c2nc(N3CCC(C(=O)NCCCN4CC(C)CC(C)C4)CC3)sc2c1 (centres undefined)	WT yeast gro inh 69, ROMK primary -2.5
O=C(c1cccs1)N(c1ccc(Br)cc1)C1C=CS(=O)(=O)C1 (centres undefined)	none
CC1=C(CC(=O)c2ccc(Cl)cc2)C(=O)c2ccccc2C1=O	PERK inhibitor 2.9 (no result: ROMK primary)
CCOc1cc(C2Nc3ccccc3C(=O)N2c2ccccc2OC)ccc1O (centres undefined)	WT yeast gro inh 74
Cc1cccc(N/N=C(\C=N\N)C(=O)c2ccc(Br)cc2)c1	WT yeast gro inh 77
CC1CCCN(Cc2nc3c(c(=O)n(C)c(=O)n3C)n2CC(N)=O)C1 (centres undefined)	WT yeast gro inh 98 (no result: ROMK primary)
COc1ccccc1N1CCN(C(=O)c2oc3cc(C)cc(C)c3c2C)CC1	WT yeast gro inh 75.5
O=C(CNC(=S)N(Cc1ccccc1)Cc1cccs1)NCc1ccc(F)cc1	WT yeast gro inh 61
Cc1cccc(Nc2nc(-c3cccs3)cs2)n1	WT yeast gro inh 72 (no result: ROMK primary)
O=C(NCC(=O)N(Cc1cccs1)C(C(=O)NC1CCCC1)c1ccco1)c1cccs1 (centres undefined)	none (no result: ROMK primary)
COc1ccc(C)cc1NC(=O)C1CCCN(S(=O)(=O)c2c(C)noc2/C=C/N(C)C)C1 (centres undefined)	none (no result: ROMK primary, PERK inhibitor)
Cc1noc(C)c1CSc1nc2ccccc2nc1NS(=O)(=O)c1ccc(Cl)cc1	ROMK primary -3.1
CC1=CSC2=NC(=O)/C(=C\c3cccn3-c3ccc([N+](=O)[O-])cc3)C(=N)N12	none
COC1(OC)C(/C=C/c2ccc(C)cc2)C(C#N)(C#N)C1(OC)OC (centres undefined)	none
CCCCOC(=O)c1cccnc1	none (no result: WT yeast gro inh, ROMK primary, Arbovirus inh)
Cc1oc2c(c1C(=O)c1ccc(Cl)cc1)C(=O)C(=O)c1ccccc1-2	WT yeast gro inh 79.9 (no result: ROMK primary)
Cc1ccccc1Cn1cccc1/C=C1/C(=N)N2C=CSC2=NC1=O	none
Cc1cccc(C)c1NC(=S)N1CCCN(Cc2ccc(F)cc2)C1	none (no result: ROMK primary)
CCS(=O)(=O)N1Cc2ccccc2CC1C(=O)N1CCN(c2cccc(C)c2C)CC1 (centres undefined)	none
Cc1cccnc1CN1CCN(Cc2nc(C(c3ccccc3)c3ccccc3)no2)CC1	none
Cc1cc(NC(=O)COC(=O)[C@H](C)NC(=O)c2ccccc2)no1	none (no result: WT yeast gro inh, ROMK primary)
CC(=O)N1CCN(C(=S)Nc2cc(S(=O)(=O)N3CCOCC3)ccc2Cl)CC1	none
CSc1nc(C)c(C(=O)C[n+]2ccc(C)cc2)cc1C#N	none
CCN(CC(=O)Nc1ccc(C(=O)Nc2ccc(OC)cc2)cc1)Cc1nc2ccccc2c(=O)[nH]1	none (no result: WT yeast gro inh, ROMK primary, Arbovirus inh)
CCOC(=O)C1(CC2CCCCO2)CCN(Cc2nc3ccccc3[nH]2)CC1 (centres undefined)	none
CC(=O)c1ccc(NC(=S)NCc2ccc(Cl)cc2Cl)cc1	none
CNc1ccccc1C(C)(C)c1cc(-c2cccc(Br)c2)no1	WT yeast gro inh 73
CCOC(=O)c1[nH]c(C)c(C(=O)O)c1C	PERK inhibitor 3.3
COc1cc2[nH]c(=O)n(CCC(=O)N3CCC(N4CCCCC4)CC3)c(=O)c2cc1OC	WT yeast gro inh 71
COc1ccc(N2CCN(c3nc(NC(C)(C)C)nc(N4CCCCC4)n3)CC2)cc1	none
O=C(/C=C/c1ccc2ccccc2n1)c1cc(Cl)ccc1O	none (no result: WT yeast gro inh, Arbovirus inh)
O=C(Oc1ccc2ccccc2c1Cl)N1CCCCCC1	WT yeast gro inh 81 (no result: ROMK primary)
CCOC(=O)c1sc(NC(=O)c2ccc(Cl)s2)cc1C	none (no result: ROMK primary)
CC(C)CNC(=S)N1CCN(C(c2ccccc2)c2ccccc2)CC1	WT yeast gro inh 70
Cc1nc2ccc(NS(=O)(=O)c3c(C)c(C)cc(C)c3C)cc2s1	none
O=C1S/C(=C/c2ccc(N3CCOCC3)o2)C(=O)N1Cc1ccc(F)cc1	none (no result: ROMK primary)
CC1Cc2ccccc2N1C(=O)CSC1=NCCS1 (centres undefined)	none (no result: ROMK primary)
CC(CCc1ccco1)NC(=O)c1cccc2c1C(=O)N(C1CCCCC1)C2 (centres undefined)	WT yeast gro inh 60
NC(=O)CSc1nnc(CSc2ncccn2)n1-c1ccccc1	PERK inhibitor 3.0

Screens deposited in PubChem by several laboratories.
